Bioassay records: PubChem BioAssay, National Center for Advancing Translational Sciences (NCATS)
Compounds with a hit are over-represented: about 2.4% of the library has one in this group of screens.
GLS inh: inhibitors of human glutaminase (GLS). O94925. GLS enzymatic activity, qHTS titration. Potency, µM (titrated, usually from 45.5 µM), for inactives: at the highest dose activity change, negative = inhibition, most hits filed as inhibitors. actives 0.21% (n = 410,000); also: % is scaled to controls: 0 for no effect and ±100 for the full control effect
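Enzyme dispensed in phosphate buffer (45 mM, pH 8.2, 0.02% Tween-20), compounds pinned in, then 1 mM L-glutamine solution and the glutamate oxidase–HRP–Amplex Red mix added; fluorescence read immediately and again after 30 min at room temperature.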
Pol kappa inh: blocks human DNA polymerase kappa activity; Q9UBT6; purified Pol kappa, fluorescent DNA synthesis assay, 10 min; Potency, µM (highest dose often 107 µM), for the others: at the top dose activity, negative = inhibition, hits mostly inhibitors; actives 0.53% (n = 400,000); AID 588579; also: % is scaled to controls: 0 for no effect and ±100 for the full control effect
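Activity was followed as the change in fluorescence between reads at 0 and 10 min after starting the reaction with 50 nM substrate. Beforehand, 10 nM polymerase had been preincubated with compound for 15 min at room temperature.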
APE1 inh: blocks human APE1 abasic DNA cleavage; P27695; recombinant APE1, TAMRA/BHQ-2 abasic DNA cleavage fluorescence; Potency, µM (highest dose often 65.8 µM), without a hit: at the top dose activity change, negative = inhibition, hits mostly inhibitors; actives 0.35% (n = 350,000); AID 2517;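 also: plate controls were vehicle for no effect and reference inhibitor for full effect; nearly all actives have a fitted effect of over 55% in size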
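Step 1: APE1 (0.75 nM) with compound, 15 min RT. Step 2: add 50 nM fluorophore/quencher THF duplex. Step 3: three fluorescence reads 60 s apart (525/598 nm); read 3 minus read 1 = reaction progress.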
POLB inh: inhibitors of human DNA polymerase beta; P06746; Pol beta primer extension/strand displacement, fluorescence kinetic; Potency, µM (top dose mostly 114 µM), for the others: at the highest dose activity change, negative = inhibition, usual class: inhibitors; actives 1.3% (n = 340,000); AID 485314; also: % is scaled to controls: 0 for no effect and ±100 for the full control effect
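Pol beta (10 nM) and compounds were preincubated 15 min at room temperature, then 50 nM substrate (final) started primer extension/strand displacement. Reads were taken at 0 and 10 min; concentration-response data were fitted to a four-parameter Hill equation.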
POLH inh: inhibitors of human DNA polymerase eta; recombinant Pol eta, fluorescent DNA replication assay; Potency, µM (titrated, usually from 114 µM), for the others: at the highest dose activity change, negative = inhibition, actives largely listed as inhibitors; actives 1.2% (n = 390,000); also: % is scaled to controls: 0 for no effect and ±100 for the full control effect
Target sequence (Q9Y253 whole entry, looked up): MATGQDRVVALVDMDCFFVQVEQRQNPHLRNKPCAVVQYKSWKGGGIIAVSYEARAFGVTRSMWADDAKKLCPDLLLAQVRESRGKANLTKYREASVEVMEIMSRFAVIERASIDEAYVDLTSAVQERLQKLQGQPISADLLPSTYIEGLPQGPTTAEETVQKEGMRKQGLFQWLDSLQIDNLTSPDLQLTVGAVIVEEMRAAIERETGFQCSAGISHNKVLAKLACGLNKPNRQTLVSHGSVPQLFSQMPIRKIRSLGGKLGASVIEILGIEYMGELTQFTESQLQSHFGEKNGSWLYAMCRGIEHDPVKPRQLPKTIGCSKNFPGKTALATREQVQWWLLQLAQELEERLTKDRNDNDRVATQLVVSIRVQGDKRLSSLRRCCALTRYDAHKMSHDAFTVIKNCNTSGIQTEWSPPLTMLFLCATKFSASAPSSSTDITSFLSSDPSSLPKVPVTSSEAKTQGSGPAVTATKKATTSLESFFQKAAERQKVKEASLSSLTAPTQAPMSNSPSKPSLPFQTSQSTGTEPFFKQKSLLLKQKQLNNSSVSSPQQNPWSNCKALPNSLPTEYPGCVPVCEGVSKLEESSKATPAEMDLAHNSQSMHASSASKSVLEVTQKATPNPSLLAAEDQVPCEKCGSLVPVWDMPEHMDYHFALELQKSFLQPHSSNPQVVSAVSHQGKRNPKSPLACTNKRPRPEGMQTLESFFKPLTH
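Pol eta (10 nM) was preincubated with compounds for 15 min at room temperature, after which fluorescent replication substrate (50 nM final) was added to start the reaction. Fluorescence was read kinetically at 0 and 10 min.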
POLI inh: blocks human DNA polymerase iota activity | Pol iota fluorescent replication assay, 10 min | Potency, µM (titrated, usually from 115 µM), without a hit: at the top dose activity, negative = inhibition, hits mostly inhibitors | actives 1% (n = 390,000) | AID 588590
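Pol iota at 10 nM preincubated 15 min with compounds at room temperature; reaction started with fluorescent substrate, 50 nM final. Fluorescence read kinetically at 0 and 10 min; buffer-only wells as negative control.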
Starred values were filed as active, the others as inactive; ? = inconclusive; / = no result given; [ ] = remark or other dose. Calls follow the shape of the dose curve; as a rule, active = well fitted curve in the direction sought with a large enough effect; inconclusive = small, poorly fitted or top-dose-only effect, or another doubt; inactive = no such curve, though single readings can be large; an effect the other way counts as inactive or inconclusive. Potency is read from the fitted curve at half-maximal effect.

SMILES | GLS inh | Pol kappa inh | APE1 inh | POLB inh | POLH inh | POLI inh
Cn1cccc1-c1nc2ccc(NC(=O)c3ccco3)cc2[nH]1 | 0% | -11% | -4% | -19% | -2% | -2%
CCCc1nc2oc3cc(OC)ccc3c(=O)c2c(=O)n1Cc1ccco1 | 2% | -43% | -3% | 45µM* | ? | ?
Cc1onc(-c2ccccc2)c1C(=O)N1CCCC(C)(C(=O)NS(=O)(=O)C2CC2)C1 (stereo unspecified) | 9% | / | / | / | / | /
COc1ccccc1NC(=O)CCn1cnc2ccccc2c1=O | -15% | -5%[60.1 µM] | -34% | ? | / | 89µM*
CCOC(=O)C1CCN(C(=O)CCc2nnc3ccc(NCc4ccco4)nn23)CC1 | -5% | -31% | 10% | 3% | 45µM* | ?
CCOc1ccccc1NC(=S)NC(=O)CCCOc1ccc(Cl)cc1Cl | 0% | -16% | -3% | -1% | -5% | 4%
COCCCN1C(=O)CC(C(=O)OC)=C1C | -6% | -7% | -11% | 47% | -6% | 129%
COc1cccc(C(c2c(C)[nH]n(-c3ccccc3)c2=O)c2c(C)[nH]n(-c3ccccc3)c2=O)c1OC | -21% | -28% | -8% | -26% | -6% | 1.3µM*
Fc1ccc(Nc2nc(-c3ccncc3)cs2)cc1 | -21% | -19% | 16% | 10µM* | 5% | 86%
Cc1[nH]c2ccccc2c1/C=N/NC(=O)c1ccc(N)cc1 | 2% | -5% | -6% | 20µM* | -17% | -6%
CC(=O)Oc1cc(O)c2c(=O)c(OC(C)=O)c(-c3ccc(OC(C)=O)c(OC(C)=O)c3)oc2c1 | 29% | 7.1µM* | / | / | 2.8µM* | 8.9µM*
CCc1cc(=O)oc2c3c(cc(OCC(=O)NCCCCCC(=O)O)c12)OC(C)(C)CC3 | 4% | -9% | 0% | -18% | -18% | 6%
CCOC(=O)C1=NNC(C(=O)c2ccc(C)cc2)C1c1ccc(C)cc1 (stereo unspecified) | 10% | -12% | -9% | 2% | -13% | 2%
CCN(CC)c1ncnc2c1ncn2Cc1c(Cl)cccc1Cl | -5% | 2% | -6% | 13% | -16% | -6%
O=S(=O)(NCC1CCCO1)c1ccc(S(=O)(=O)N(Cc2ccc(F)cc2)Cc2ccccn2)cc1 (stereo unspecified) | 0% | -4% | 9% | -3% | -11% | -18%
CN(C)c1nc(Nc2ccc(F)cc2)nc(Oc2ccc(F)cc2)n1 | -14% | -10% | 11% | 8% | -9% | 1%
COC(=O)C1=C(C)N(Cc2ccccc2)C(=O)/C1=C\c1ccco1 | -6% | ? | -6% | -30% | -21% | 50µM*
Cc1cc2nc(/C(C#N)=C\c3ccc(-c4ccccc4C(=O)O)o3)[nH]c2cc1C | ? | ? | -42% | ? | 25µM* | ?
COC(=O)c1ccccc1NC(=O)Oc1ccc(C(C)C)cc1 | -1% | -1% | -5% | 20% | -11% | ?
Cc1ccc(OCC(=O)OCC(=O)Nc2ccc3c(c2)OCO3)cc1C | 5% | -13% | -6% | / | -17% | 5%
CO[C@]1(NC(=O)CSCC#N)C(=O)N2C(C(=O)O)=C(CSc3nnnn3C)CS[C@H]21 | 30% | -7%[12 µM] | / | / | / | /
O=c1c2ccccc2sn1-c1cccc(Cl)c1 | 7.9µM* | / | / | / | 1% | /
Cc1cc(Nc2ccccc2Cl)n2nc(-c3ccco3)nc2n1 | 1% | 0%[60.1 µM] | / | 6% | 7% | 14%
COc1ccccc1-c1nc2c(c(SCC(=O)Nc3ccccc3F)n1)Cc1c(CO)cnc(C)c1O2 | -14% | -10% | / | 79µM* | -1% | 4%
Cc1cc2nc(-c3ccc(SCC(=O)N4CCN(C(=O)c5ccco5)CC4)nc3)[nH]c2cc1C | -8% | ? | -9% | 35µM* | 79µM* | ?
SMILES | GLS inh | Pol kappa inh | APE1 inh | POLB inh | POLH inh | POLI inh
Cc1cc(=O)oc2cc(OCc3ccc(C(=O)N4CCN(c5ccccc5)CC4)cc3)ccc12 | 4% | -2% | 2% | 11µM* | 3% | 121%
CC(=O)Nc1ccc(OCC(O)CN2CCN(c3cc(Cl)ccc3C)CC2)cc1 (stereo unspecified) | 14% | 0% | 13% | 6% | -10% | 7%
Oc1c(Br)cc(/C=N/n2c(-c3ccccc3)n[nH]c2=S)c(Br)c1O | / | / | 0.42µM* | 0.25µM* | / | /
Nc1ccc2c(c1)-c1ccccc1S(=O)(=O)N2 | 47% | ? | -5% | -2% | 45µM* | 14µM*
O=C(CCN1C(=O)/C(=C/c2ccccc2Cl)SC1=S)Nc1ccccc1C(=O)O | 62% | -10% | -15% | ? | 79µM* | ?
CC(C)(C)c1ccc(S(=O)(=O)/N=C2\C=C(NS(=O)(=O)c3ccccc3)C(=O)c3ccccc32)cc1 | -6% | -12% | 16% | ? | 79µM* | ?
Cn1c(=O)n(Cc2ccco2)c(=N)c2c3c(sc21)CCC3 | -4% | -16% | 3% | -4% | -7% | ?
COc1ccc(-c2nsc3c(N4CCCC4)ncnc23)cc1 | 0% | 2% | 15% | -2% | 5% | 16%
COc1ccc(C(=O)C[N+]2(C)CCOCC2)cc1 | -5% | -5% | 10% | -4% | -7% | ?
Cc1ccc(NC(=O)Cc2coc3ccc(C(C)C)cc23)cc1Cl | -2% | -6% | / | -6% | ? | -18%
Cc1ccc(Cl)cc1-n1ncc2c(NCCCn3ccnc3)ncnc21 | -6% | -10%[60.1 µM] | / | ? | 2% | -16%
COc1cc(/C=N/NC(=O)NC23CC4CC(CC(C4)C2)C3)ccc1O | 7.9µM* | -6% | 30% | 0% | -10% | 129%
COc1cc(/C=N/NC(=O)Cc2ccc(Br)cc2)cc(OC)c1O | -4% | -13% | 9% | 22µM* | -16% | 61%
Cc1cccc(OCC(=O)NCC(=O)N=Nc2c(O)[nH]c3ccc([N+](=O)[O-])cc23)c1 | 3% | -10% | 6% | 45µM* | ? | 57%
O=C(NC(Cc1ccccc1)C(=O)O)/C(=C\c1ccco1)NC(=O)c1ccccc1 (stereo unspecified) | ? | -27% | 3% | 40µM* | 14µM* | ?
COC(=O)NC(C(=O)OC)(C(=O)OC)c1ccccc1 | / | / | 2% | / | / | /
CCOC(=O)c1c(N)n(C2CC(C)(C)NC(C)(C)C2)c2nc3ccccc3nc12 | -1% | -8% | -2% | 28µM* | -6% | ?
COCCn1c(=O)c(-c2ccc(F)cc2)nc2cnc(N(C)C)nc21 | / | -5%[60.1 µM] | ? | / | / | /
COc1cc(/C=N/NC(=O)c2cc3ccccc3cc2O)ccc1OCCN1CCCCC1 | 3% | -25% | -9% | 79µM* | -23% | ?
COc1ccc(C(=O)CCC(=O)Nc2ccc(OC)c(Cl)c2)cc1 | 0% | -11%[60.1 µM] | / | ? | 0% | 10%
